Rows were chosen to be rich in hits. Some 2.3% of all compounds tested hit in one or more screens of this group.
VDR inh: Inhibitors of the vitamin D receptor (VDR): qHTS | Vitamin D3 receptor (Homo sapiens), P11473 | VDR-SRC2-3 peptide fluorescence polarization, 2 h | Potency, µM, inactives show max response, negative = inhibition, most hits filed as inhibitors | 400,000 compounds, 0.93% hits | AID 504847, 2011; also: potency is read from the fitted curve at half-maximal effect; % is scaled to controls: 0 for no effect and ±100 for the full control effect
Target sequence (P11473 whole entry, looked up): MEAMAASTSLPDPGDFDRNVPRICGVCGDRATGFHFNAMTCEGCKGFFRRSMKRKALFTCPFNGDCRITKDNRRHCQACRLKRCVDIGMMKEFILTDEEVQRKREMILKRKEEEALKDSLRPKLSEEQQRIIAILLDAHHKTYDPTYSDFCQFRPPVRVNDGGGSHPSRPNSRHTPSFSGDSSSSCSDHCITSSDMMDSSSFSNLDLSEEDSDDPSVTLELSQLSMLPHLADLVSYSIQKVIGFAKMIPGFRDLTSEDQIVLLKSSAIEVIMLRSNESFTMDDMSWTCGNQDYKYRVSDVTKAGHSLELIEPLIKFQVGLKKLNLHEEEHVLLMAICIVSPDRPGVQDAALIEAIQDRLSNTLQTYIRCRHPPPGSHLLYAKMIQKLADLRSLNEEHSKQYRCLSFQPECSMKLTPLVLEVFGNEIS
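After 23 nl compound addition and a short centrifugation, plates sat for 2 hours at ambient temperature; polarization of fluorescence then indicated loss of VDR binding to peptide SRC2-3.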
KDM4E inh: qHTS Assay for Inhibitors of Human Jumonji Domain Containing 2E (JMJD2E) | Lysine-specific demethylase 4E (Homo sapiens), B2RXH2 | JMJD2E catalytic domain, FDH-coupled NADH fluorescence (FDH is formaldehyde dehydrogenase) | Potency, µM (doses to about 57.1 µM), for inactives: at the top dose activity change, negative = inhibition, most hits filed as inhibitors | 230,000 compounds, 1.6% hits; active = well fitted inhibition curve with a large enough effect, not every such curve was filed as active; inconclusive = small, poorly fitted or top-dose-only effect, or another doubt; inactive = no such curve, though single readings can be large or run the other way;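 also: potency is read from the fitted curve at half-maximal effect; 0% = wells with enzyme and -100% = buffer wells without enzyme; nearly all actives have a fitted effect of over 50% in size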
Target sequence (B2RXH2 1-337 limits assumed): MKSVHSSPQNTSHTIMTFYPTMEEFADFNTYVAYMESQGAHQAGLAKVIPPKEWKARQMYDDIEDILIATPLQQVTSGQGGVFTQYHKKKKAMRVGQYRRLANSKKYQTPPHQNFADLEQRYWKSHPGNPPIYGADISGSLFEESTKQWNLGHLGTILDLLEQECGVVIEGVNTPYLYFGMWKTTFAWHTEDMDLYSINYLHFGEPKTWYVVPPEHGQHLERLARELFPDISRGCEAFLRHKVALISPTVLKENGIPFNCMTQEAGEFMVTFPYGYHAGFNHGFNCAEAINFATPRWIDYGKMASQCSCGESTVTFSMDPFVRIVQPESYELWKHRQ
RGS12 GoLoco inh: qHTS Assay for Inhibitors of RGS12 GoLoco Motif Activity (Red Fluorophore). Guanine nucleotide-binding protein G(i) subunit alpha-1 (Homo sapiens), P63096. Gai1:RGS12 GoLoco peptide FP, rhodamine, 10 min. Potency, µM (series often up to 61.6 µM), without a hit: top-dose activity, negative = inhibition, actives largely listed as inhibitors. 230,000 compounds, 0.44% hits; active = well fitted inhibition curve with a large enough effect, not every such curve was filed as active; inactive = no such curve, though single readings can be large or run the other way; also: potency is read from the fitted curve at half-maximal effect; % is scaled to controls: 0 for no effect and ±100 for the full control effect; nearly all actives have a fitted effect of over 30% in size
HTT ATP protect: qHTS Multiplex Assay to Identify Dual Action Probes in a Cell Model of Huntington: Cytoprotection (ATP). PC12 HTT-Q103 induced, cytoprotection, ATP luminescence, 40 h. Potency, µM (titrated, usually from 56.4 µM), for the others: cytoprotection (ATP increase), usual class: activators. 230,000 compounds, 0.14% hits. AID 1471, 2008; also: potency is read from the fitted curve at half-maximal effect; % of control where 0% means no effect; nearly all actives have a fitted effect of over 45% in size
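Compounds were screened for protection of PC12 cells against cell death after tebufenozide induction (100 nM final) of mutant Huntingtin exon 1 (Q103) fused to GFP.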
HttQ103 aggreg: qHTS Multiplex Assay to Identify Dual Action Probes in a Cell Model of Huntington: Aggregate Formation (GFP); Potency, µM (highest dose often 46.1 µM), for the others: at the top dose activity change, negative = inhibition, most hits filed as inhibitors; PC12 HttQ103-GFP aggregates, Acumen cytometry, 40 h; 220,000 compounds, 1.1% hits; AID 1688, 2009; also: potency is read from the fitted curve at half-maximal effect; % is scaled to controls: 0 for no effect and ±100 for the full control effect; nearly all actives have a fitted effect of over 60% in size
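Aggregates are detected as GFP objects 1–25 µm with signal 6 STDEV over background in lysates of induced PC12 cells. These carry Huntingtin exon 1 with 103 glutamines fused to GFP under an ecdysone promoter; compounds titrated.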
FBPA coupling cs: qHTS Assay for Inhibitors of Fructose-1,6-bisphosphate Aldolase from Giardia Lamblia: Coupling assay counterscreen | coupling enzyme system counterscreen, AmpLite Red fluorescence | activity change, negative = inhibition, % at 58.2 µM, hits read low | 290,000 compounds, 0.67% hits | AID 2472, 2010; in the data active = activity change below about -30%; also: % is scaled to controls: 0 for no effect and ±100 for the full control effect
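Final compound at 57.5 uM, incubated 10 min at RT with coupling enzyme reagent (glyceraldehyde-3-phosphate), then 20 min with substrate and AmpLite Red detection. Fluorescence read at 525/598 nm; tests interference with the coupling assay, not aldolase inhibition.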
Numbers without * were called inactive; ? = inconclusive; . = not tested or not shown; [ ] = remark or other dose. Unless noted, calls follow the shape of the dose curve; as a rule, active = well fitted curve in the direction sought with a large enough effect; inconclusive = small, poorly fitted or top-dose-only effect, or another doubt; inactive = no such curve, though single readings can be large; an effect the other way counts as inactive or inconclusive.

SMILES	VDR inh	KDM4E inh	RGS12 GoLoco inh	HTT ATP protect	HttQ103 aggreg	FBPA coupling cs
Cc1ccccc1-c1nc(NC2CCNCC2)c2ccccc2n1	1.6%	6.0%	-5.3%	-23.8%	.	0.9
CN(C)Cc1c(O)ccc2oc(Cc3ccccc3)cc12	5.4%	-10.9%	-28.9%	-37.2%[10 µM]	4.47µM*	-6.2
COc1cc(Cl)c(NS(=O)(=O)c2ccc3[nH]c(=O)ccc3c2)c(OC)c1	-4.4%	.	.	.	.	.
O=C(Nc1ccccc1Cl)N1CCN(c2ccc3nnc(-c4ccccc4)n3n2)CC1	-5.2%	?	9.2%	-29.5%	?	0.5
S=C1NC2=C(CCC/C2=C\c2ccc(Cl)cc2)C(c2ccc(Cl)cc2)N1 (centres undefined)	?	-6.8%	3.1%	26.2%[10 µM]	12.0%[9.22 µM]	-3.4
COc1ccc(NC(=O)c2sc(=S)[nH]c2N)cc1	50.1µM*	-21.3%	-12.6%	-16.9%	-6.2%	-2.4
O=C1C=CC2(O[C@H](c3ccccc3)[C@@H](c3ccccc3)O2)[C@H](Sc2ccccc2O)C1	10µM*	.	.	.	.	.
[O-]/[N+](=C\c1ccco1)c1ccc(Cl)cc1	35.5µM*	.	.	.	.	2.8
c1csc(-c2nc3c4ccccc4c4ccccc4c3[nH]2)c1	-19.0%	?	1.9%	-21.3%[10 µM]	?	-9.3
O=C(N/N=C/c1ccc(-c2ccc([N+](=O)[O-])cc2)o1)[C@H]1C[C@@H]1c1ccccc1	-0.9%	-1.2%	7.0%	3.2%[10 µM]	3.6%[9.22 µM]	-9.5
CCN(CC)S(=O)(=O)c1cccc(C(=O)NCCc2ccccc2)c1	3.8%	.	.	.	.	.
CC(C)(CC(=O)N1CCN(c2ccc(Cl)cc2)CC1)CC1=NS(=O)(=O)c2ccccc2N1	-1.6%	13.0%	4.3%	-45.9%	11.2µM*	-2.7
CCC(=O)N1CCc2cc(Br)cc(S(=O)(=O)N3CCC(C(=O)Nc4cccc(C)c4)CC3)c21	-1.0%	.	.	.	.	.
COc1ccc2c(c1)N(CC[C@H]1CCCCN1C)c1ccccc1S2	.	.	2.8%[14.2 µM]	-5.4%[10 µM]	.	.
CCOc1ccccc1NC(=S)Nn1cnnc1	39.8µM*	.	.	.	.	.
CCOc1ccc(CCNC(=O)Cn2c(C)c3cnn(-c4ccccc4)c(=O)c3c2C)cc1	3.5%	.	.	.	.	.
CCC(c1nnc(SCC(=O)Nc2ccc(C(=O)N(C)C)cc2)n1Cc1ccccc1)N(C)C (centres undefined)	-12.3%	.	.	.	.	.
COc1cccc(CNC(=O)C2CCN(C(=O)c3sccc3-n3cccc3)CC2)c1	-16.2%	.	.	.	.	.
NS(=O)(=O)c1ccc(N=Nc2ccc(O)c3ncccc23)cc1	-16.1%	.	.	.	.	-4.4
Cc1ccc(S(=O)(=O)N2CCN(C(=O)COC(=O)CCCOc3ccccc3)CC2)c(C)c1	-5.4%	.	.	.	.	.
COc1ccc(-c2nc(C#N)c(NCCCN3CCOCC3)o2)cc1	-4.0%	5.01µM*	-7.5%	-13.0%	4.3%	-5.3
O=S(=O)(c1ccc(Cl)cc1)N1CCSC1c1ccco1 (centres undefined)	-10.1%	-3.0%	-2.9%	-2.3%	-15.9%	-7.6
COc1ccccc1NC(=O)N1CCN(c2cccc(C(F)(F)F)c2)CC1	-0.8%	7.9%	5.7%	4.1%	7.0%	-1.2
CCCn1c(CN2CCN(c3cccc(Cl)c3)CC2)nc2c1c(=O)n(C)c(=O)n2C	-14.0%	-1.3%	9.0%	-128.1%	5.62µM*	-1.3
COc1ccc2ccc3c(c2c1)N=C[C@]1(O3)N(C)c2ccccc2C1(C)C	-12.3%	11.2µM*	-23.6%	-57.0%	?	-66.8*
SMILES	VDR inh	KDM4E inh	RGS12 GoLoco inh	HTT ATP protect	HttQ103 aggreg	FBPA coupling cs
O=C1S/C(=C/c2ccc(N3CCOCC3)o2)C(=O)N1Cc1c(F)cccc1Cl	79.4µM*	-21.6%	-27.1%	35.8%	?	-15.9
COc1ccc(C(=O)CNC2=NCCC2)cc1	-17.0%	8.3%	9.1%	-21.7%	-15.6%	0.8
Cc1ccc(SCc2ccc(C(=O)N3CCCC3)cc2)cc1	-0.1%	-8.1%	11.7%	-40.0%	11.2µM*	4.1
CN(C)[C@H]1C(=O)C(C(=O)NCN2CCCC2)=C(O)[C@]2(O)C(=O)C3=C(O)c4c(O)cccc4[C@](C)(O)[C@H]3C[C@H]12	?	.	-4.4%[14.2 µM]	-15.2%[10 µM]	0.8%	.
C[n+]1cccc(C2C(C#N)=C(N)Oc3c2ccc2ccccc32)c1 (centres undefined)	-5.3%	?	76.8%	-7.3%[10 µM]	-6.7%[9.22 µM]	1.0
Cc1ccc(C(=O)N/N=C/c2ccc(-c3ccccc3[N+](=O)[O-])o2)cn1	?	-3.9%	-4.0%	13.3%[1.9 µM]	16.3%	-61.4*
O=C(Nc1ccc2nc3n(c(=O)c2c1)CCCC3)c1cc([N+](=O)[O-])ccc1F	?	-12.2%	-11.7%	-9.9%[10 µM]	14.1µM*	-3.3
COc1cc2c(cc1OC)C(c1ccc(-c3ccc(Cl)cc3Cl)o1)=NCC2	-11.5%	-2.2%	10.6%	-103.5%	14.1µM*	0.4
Fc1ccc(-[n+]2nc(Nc3ccccc3)sc2-c2c3ccccc3cc3ccccc23)cc1	-19.1%	.	.	.	.	-30.7*
CC(C)CC(NC(=O)CC12CC3CC(CC(C3)C1)C2)C(=O)NC1=NCCS1 (centres undefined)	70.8µM*	-3.4%	-4.9%	-25.9%	-3.7%	2.2
COc1ccc(N2C(=O)CC(Sc3nnc(-c4ccccc4)o3)C2=O)cc1 (centres undefined)	-4.6%	1.1%	-15.0%	-150.5%	25.1µM*	2.2
Cc1ccn2c(Nc3ccc4c(c3)OCO4)c(-c3ccccn3)nc2c1	-7.1%	0.4%	-11.4%	-21.2%[10 µM]	-17.8%	-23.7
CCN1CCS/C1=C\C=C\C1=[N+](CC)CCS1	-3.5%	.	-8.1%	-65.5%	1.12µM*	0.6
Cc1cccc(N(CC(=O)N/N=C/c2cc([N+](=O)[O-])ccc2Cl)S(C)(=O)=O)c1C	-12.0%	1.8%	-4.9%	-20.8%	-16.7%	-59.4*
Fc1ccc(-c2nnc(CN3CCN(c4ncc(C(F)(F)F)cc4Cl)CC3)o2)cc1	1.4%	-1.4%	-6.9%	-17.6%[0.074 µM]	12.6µM*	-0.9
CN1CCN(C2=C(Cl)C(=O)N(C3CCCCC3)C2=O)CC1	1.1%	1.5%	9.1%	-62.1%[10 µM]	13.9%[9.22 µM]	-0.4
CCOC(=O)c1c(CC(C)C)csc1N	-18.5%	-4.5%	20.1%	-18.3%	21.8%	-1.4
Cc1ccc(S(=O)(=O)NC(=O)c2ccccc2)cc1C(C)C	-12.6%	-1.5%	7.9%	2.82µM*	?	1.8
CC(C)C(NS(=O)(=O)c1ccc2c(c1)OCCCO2)C(=O)O (centres undefined)	44.7µM*	0.3%	10.1%	21.9%[10 µM]	8.7%	5.0
O=S(=O)(Nc1nc2ccccc2nc1Nc1ccc2c(c1)OCCO2)c1cccs1	4.3%	22.4µM*	5.0%	-3.6%[0.074 µM]	?	3.7
COC(=O)CCCC1=CC2=C(c3ccccc3)C(=O)C(C)(OC(=O)C3CCCC3)C(=O)C2=CN1CCCOC(C)C (centres undefined)	.	3.55µM*	30.2%[14.2 µM]	-19.3%[10 µM]	.	-24.6
Cc1ccc(S(=O)(=O)N/N=C\c2ccc3c(c2)OCO3)c(C)c1	4.5%	.	.	.	.	.
NS(=O)(=O)c1ccc(-c2ccc(/C=C3\C(=O)Nc4ccccc43)o2)cc1	.	.	.	.	.	-0.3

Source: PubChem
